Source: PubChem BioAssay AID1645883 (National Center for Advancing Translational Sciences (NCATS), 2021)
Among all 16,000 compounds or so, about 160 (1%) were called active. Inconclusive results (about 8%) are left out. The list comes from a sample in which actives are over-represented; it also holds similar structures and randomly drawn compounds. A number with no mark means an inactive call. Calls follow the shape of the dose curve; as a rule, active = well fitted activation curve with a large enough effect; inconclusive = small, poorly fitted or top-dose-only effect; inactive = no such curve, though single readings can be large or run the other way.

Biological target: Rap guanine nucleotide exchange factor 3 (Homo sapiens) (UniProt O95398)
Sequence (O95398 whole entry, looked up): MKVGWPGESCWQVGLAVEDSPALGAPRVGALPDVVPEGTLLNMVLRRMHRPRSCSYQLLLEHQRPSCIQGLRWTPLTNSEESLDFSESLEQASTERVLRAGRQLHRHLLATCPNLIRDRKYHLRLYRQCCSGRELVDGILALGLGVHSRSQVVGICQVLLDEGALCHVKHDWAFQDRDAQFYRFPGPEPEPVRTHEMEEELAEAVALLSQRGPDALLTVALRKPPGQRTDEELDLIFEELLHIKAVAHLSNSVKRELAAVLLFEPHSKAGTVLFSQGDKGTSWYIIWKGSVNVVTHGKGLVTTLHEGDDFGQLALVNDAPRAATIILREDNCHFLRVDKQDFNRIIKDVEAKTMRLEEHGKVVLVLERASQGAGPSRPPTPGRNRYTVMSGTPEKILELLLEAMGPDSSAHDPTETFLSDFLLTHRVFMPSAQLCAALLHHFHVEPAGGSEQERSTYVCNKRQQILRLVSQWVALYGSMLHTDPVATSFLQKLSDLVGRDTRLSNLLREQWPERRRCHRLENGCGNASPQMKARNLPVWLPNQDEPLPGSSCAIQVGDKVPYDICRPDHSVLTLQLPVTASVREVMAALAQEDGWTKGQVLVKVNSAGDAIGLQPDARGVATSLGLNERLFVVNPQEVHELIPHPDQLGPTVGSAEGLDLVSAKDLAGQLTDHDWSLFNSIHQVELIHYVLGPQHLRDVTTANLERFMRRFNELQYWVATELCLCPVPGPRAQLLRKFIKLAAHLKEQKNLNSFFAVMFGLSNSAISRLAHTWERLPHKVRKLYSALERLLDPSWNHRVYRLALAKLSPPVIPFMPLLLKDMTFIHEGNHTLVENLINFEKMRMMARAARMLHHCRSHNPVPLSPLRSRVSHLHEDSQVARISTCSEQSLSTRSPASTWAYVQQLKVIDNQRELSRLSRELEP
Assay: Validation qHTS for agonist of cAMP-regulated guanine nucleotide exchange factor 3 (EPAC1); also: nearly all actives have a fitted effect of over 70% in size
Conditions: EPAC1 Rap1b BODIPY-GDP exchange, fluorescence; max response: stronger effect = higher value, percent of cAMP control response
Source text: Assay Provider (PI): Xiaodong Cheng Ph.D.
The University of Texas Medical Branch, […], TX
In multi-cellular eukaryotic organisms, the effects of cAMP are transduced by two ubiquitously-expressed intracellular cAMP receptors, the classic protein kinase A/cAMP-dependent protein kinase (PKA/cAPK) and the more recently discovered exchange protein directly activated by cAMP/cAMP-regulated guanine nucleotide exchange factor (EPAC/cAMP-GEF). Both PKA and EPAC are ubiquitously expressed in all tissues, and an increase in intracellular cAMP levels will lead to the activation of both PKA and EPAC. Therefore, careful dissections of the individual role and relative contribution of EPAC and PKA within the overall cAMP signaling in various model systems are critical for further elucidating the mechanism of cAMP signaling. To date no EPAC-specific antagonists and agonist, as well as isoform-specific agonists have been reported, and developing EPAC-specific pharmacological probes to determine the physiological functions that EPAC play in the overall cAMP-mediated signaling remains a major challenge within the research field. Furthermore, identified regulators of EPAC may lead to new mechanism-based therapeutic strategies specifically targeting the EPAC / cAMP-signaling components as EPAC has been implicated to play important roles in major human pathological conditions such as diabetes, heart disease, and cancer.
This qHTS will be used to screen the Molecular Libraries Small Molecule Repository (MLSMR) as a concentration-titration series using the NCGC unique quantitative screening (qHTS) platform to find activators for EPAC1. In addition, this assay will also be used as a counterscreen for the EPAC2 qHTS. This fluorescent based assay is developed and validated for EPAC1 that measures exchange using EPAC effector Rap1 complex with BODIPY-GDP, a GDP analog with a tethered fluorophores. Activators are identified by monitoring the change in fluorescence signal as the exchanged free BODIPY-GDP has a reduced fluorescence compared to Rap1-bound BODIPY-GDP. Increase in signal (activation) is the desired outcome for the EPAC1 agonist while no activity in this assay is desired for the EPAC2 agonist counterscreen.
[1] de Rooij, J., Zwartkruis, F. J., Verheijen, M. H., Cool, R. H., Nijman, S. M., Wittinghofer, A., and Bos, J.L. (1998) Nature 396, 474-477.
Briefly, three uL of reagents (100 nM EPAC1, 250 nM RAP1B-BODIPY-GDP, 50 uM GDP) were dispensed into a 1536-well Greiner black solid-bottom medium binding assay plate. Controls and test compounds (23 nL) were transferred to the plate via a Kalypsys pin tool equipped with a 1536-pin array. The plates were centrifuged at 1,000 rpm for 15 seconds followed by 5 minute incubation at room temperature. The assay plates were read at 5 minute intervals for 30 minutes in the ViewLux plate reader using 480nm excitation and 540nm emission filters. The results were normalized to the agonist positive control of 6.5 mM cAMP.
% is scaled to controls: 0 for no effect and ±100 for the full control effect; potency is read from the fitted curve at half-maximal effect.

Row | Structure (SMILES) | max response | Potency
1 | O=C(c1ccco1)N1CCC[C@@]2(CCN(Cc3nccs3)C2)C1 | -63.4% | –
2 | Cn1cccc1C(=O)N1CCC2(CC1)CN(c1cccc(-c3ccccc3)c1)C2 | – | 112 µM (active)
3 | CC1(C)S[C@@H]2[C@H](N=CN3CCCCCC3)C(=O)N2[C@H]1C(=O)O | -11.7% | –
4 | CNc1cc(-c2c(C)noc2C)ncn1 | 2.2% | –
5 | COc1ccccc1CNc1cc(-c2ccccc2CN(C)C)ncn1 | -35.4% | –
6 | COc1cc2c(cc1OC)CC(=O)N(CCCN(C)C[C@H]1Cc3cc(OC)c(OC)cc31)CC2 | 1.48% | –
7 | O=c1c(-c2cccs2)nc2cnc(Oc3ccccc3)nc2n1-c1ccccc1 | 26.8% | –
8 | Cc1nc2cnc(Oc3cccc(Cl)c3)nc2n(C2CC2)c1=O | -12.8% | –
9 | CCc1nc2cc(C(=O)NCC3CCS(=O)(=O)C3)cc(NC(=O)c3ccccc3OC)c2n1C (centres undefined) | -13.5% | –
10 | CCOC(=O)Cc1cccc(-c2cc(CCCCCCc3ccc(O[C@H]4O[C@H](COC(C)=O)[C@@H](OC(C)=O)[C@H](OC(C)=O)[C@@H]4OC(C)=O)c(-c4cccc(CC(=O)OCC)c4)c3)ccc2O[C@H]2O[C@H](COC(C)=O)[C@@H](OC(C)=O)[C@H](OC(C)=O)[C@@H]2OC(C)=O)c1 | -9.09% | –
11 | N#Cc1cc2[nH]c(=O)c(=O)[nH]c2cc1[N+](=O)[O-] | 0.579% | –
12 | O=C(O)C1CCN(c2ncnc3ccc(-c4ccccc4C(F)(F)F)cc23)CC1 | -7.12% | –
13 | Oc1ccc(Cl)c2c1CCC2 | -17.9% | –
14 | CC(=O)OC1CCC2(O)CC1(C)CCC1C2CC1(C)C (centres undefined) | -18.2% | –
15 | Cc1cc2nc3c(=O)[nH]c(=O)nc-3n(C[C@H](O)[C@H](O)[C@H](O)CO)c2cc1C | – | 100 µM (active)
16 | COCCNc1ncnc2ccc(-c3cccnc3)cc12 | -29.2% | –
17 | C=CC(C1=CC(=O)C=CC1=O)c1ccc(O)cc1 (centres undefined) | 3.74% | –
18 | CC(=O)Nc1cc(C(=O)N2CCc3c(Cl)cccc3C2)cc2ncn(CCc3ccccn3)c12 | 1.17% | –
19 | O=C(c1csnn1)N1CCC2(CC1)CN(c1ncccn1)C2 | 26.8% | –
20 | COc1ccc(CNc2ncncc2-c2ccccc2C)c(OC)c1 | -35% | –
21 | O=C(CN1Cc2ccccc2OC(c2ccccc2)C1)N1CCCCC1c1cccnc1 (centres undefined) | 3.86% | –
22 | CC(=O)Oc1c2c(c3c(c1CC=C(C)C)O[C@@]14C(=CC5CC1C(C)(C)OC4(C/C=C(\C)C(=O)O)C5=O)C3=O)OC(C)(CCC=C(C)C)C=C2 (some centres undefined) | -112% | –
23 | CN1CC(O)c2cc(N=NC(N)=O)c(O)cc21 (centres undefined) | -6.9% | –
24 | C=C1C(=CC=C2CCC[C@]3(C)[C@@H]([C@H](C)C=C[C@H](C)C(C)C)CC[C@@H]23)C[C@@H](O)C[C@@H]1O | -167% | –
